NPR1 antag – blocks ANP-stimulated signaling of human Npr1 receptor; Potency, µM (doses to about 46.3 µM), for the others: at the top dose activity change, negative = inhibition, hits mostly inhibitors; P16066; HEK293 hNpr1 GloSensor cGMP, ANP-stimulated luminescence; actives 1.6% (n = 76,000); AID 1347048; calls by dose curve; also: nearly all actives have a fitted effect of over 60% in size
Target sequence (P16066 whole entry, looked up): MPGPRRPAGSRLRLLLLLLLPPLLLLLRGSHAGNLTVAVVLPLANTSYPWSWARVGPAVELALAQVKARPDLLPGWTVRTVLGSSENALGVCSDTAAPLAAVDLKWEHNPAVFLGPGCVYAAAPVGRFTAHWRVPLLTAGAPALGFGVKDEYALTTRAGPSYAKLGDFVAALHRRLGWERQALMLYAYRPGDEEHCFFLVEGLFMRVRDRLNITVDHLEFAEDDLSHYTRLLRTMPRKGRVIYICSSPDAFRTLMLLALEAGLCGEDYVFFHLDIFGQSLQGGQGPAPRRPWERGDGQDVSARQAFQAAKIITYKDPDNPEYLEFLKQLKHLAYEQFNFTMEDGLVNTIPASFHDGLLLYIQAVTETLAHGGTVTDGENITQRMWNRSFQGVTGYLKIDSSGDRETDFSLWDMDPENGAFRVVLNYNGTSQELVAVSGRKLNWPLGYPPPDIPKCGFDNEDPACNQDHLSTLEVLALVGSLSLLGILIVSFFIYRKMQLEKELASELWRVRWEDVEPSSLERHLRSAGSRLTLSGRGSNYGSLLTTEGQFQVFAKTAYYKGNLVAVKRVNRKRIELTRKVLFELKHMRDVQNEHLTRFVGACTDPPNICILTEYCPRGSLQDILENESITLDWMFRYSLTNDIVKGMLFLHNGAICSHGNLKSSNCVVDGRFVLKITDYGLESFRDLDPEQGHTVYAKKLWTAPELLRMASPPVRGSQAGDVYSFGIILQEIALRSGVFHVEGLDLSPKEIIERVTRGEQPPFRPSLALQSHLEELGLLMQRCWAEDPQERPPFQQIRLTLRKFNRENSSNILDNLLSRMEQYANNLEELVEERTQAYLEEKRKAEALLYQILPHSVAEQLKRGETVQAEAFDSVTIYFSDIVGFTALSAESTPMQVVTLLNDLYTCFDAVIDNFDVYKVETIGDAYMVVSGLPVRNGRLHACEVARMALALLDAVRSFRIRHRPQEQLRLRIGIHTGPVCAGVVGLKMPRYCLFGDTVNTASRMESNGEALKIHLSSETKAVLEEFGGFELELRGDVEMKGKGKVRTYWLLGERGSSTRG
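Compound pre-incubated 30 min at room temperature on GloSensor-loaded HEK293 cells stably carrying hNpr1 and the pGS-40F cGMP biosensor. Stimulation uses hNppA at 0.1 nM final; luminescence is taken at baseline and 20 min post-agonist.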
NIH3T3 tox – NIH 3T3 cell cytotoxicity. NIH 3T3 viability, CellTiter-Glo ATP luminescence, 48-72 h. Potency, µM (series often up to 96.7 µM), without a hit: at the top dose activity change, negative = cytotoxicity, hits mostly inhibitors. actives 4.3% (n = 94,000); also: nearly all actives have a fitted effect of over 55% in size
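Luminescent ATP readout (CellTiter-Glo, 10 min RT) after 48 or 72 hr compound exposure of NIH 3T3 cells seeded at 400 cells/well in 1536-well format; quantitative HTS.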
Luciferase inh – Photinus pyralis luciferase inhibition | Potency, µM (doses to about 115 µM), usual class: inhibitors | actives 2.5% (n = 76,000) | AID 1347043 | purified P. pyralis luciferase, luminescence, biochemical | P08659; also: nearly all actives have a fitted effect of over 65% in size
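Cell-free enzyme assay, 10nM P. pyralis luciferase, luciferin and ATP each at 10uM. Inhibition profiled over a 6-point titration, read as luminescence.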
HEK293 tox – kills HEK 293 cells; HEK 293 viability, ATP luminescence (CellTiter-Glo), 48-72 h; Potency, µM (titrated, usually from 115 µM), for the others: at the highest dose activity change, negative = cytotoxicity, actives largely listed as inhibitors; actives 6.6% (n = 94,000); AID 1345083; also: nearly all actives have a fitted effect of over 60% in size
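Luminescence from cellular ATP, measured with CellTiter-Glo, indicates HEK 293 viability. Cells plated at 250 cells/well are treated with compound for 48 or 72 hr at 37 degree Celsius before reagent addition.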
The depositor's hits bear a star; [ ] = remark or other dose. Compounds with a hit are over-represented: about 11% of the library has one in this group of screens. Unless noted, calls follow the shape of the dose curve; as a rule, active = well fitted curve in the direction sought with a large enough effect; inconclusive = small, poorly fitted or top-dose-only effect, or another doubt; inactive = no such curve, though single readings can be large; an effect the other way counts as inactive or inconclusive. % is scaled to controls: 0 for no effect and ±100 for the full control effect; potency is read from the fitted curve at half-maximal effect.

Results for C=CCn1cc2c3c(cccc31)[C@H](CC(C)C)N[C@H](C(=O)NCc1ccccc1)C2 ?
NPR1 antag: -16.8%[70.6 µM]; NIH3T3 tox: inconclusive; Luciferase inh: inactive; HEK293 tox: inconclusive

Results for CC(=O)Nc1ccc(C2(C(=O)NCc3cccs3)CCC2)cc1 ?
NPR1 antag: 0.3%; NIH3T3 tox: inactive; Luciferase inh: inactive; HEK293 tox: 4.5%

How did Cc1ccncc1C(=O)N1CCC(Oc2ccccc2-c2nc(C3CC3)no2)C1 (configuration not stated) do in these assays?
NIH3T3 tox: -15.2%; HEK293 tox: inconclusive

What do the screens show for `CN(C)CC1(O)CCCN(c2ncccc2C(N)=O)CC1` (configuration not stated)?
NPR1 antag: 6.2%; NIH3T3 tox: -2.0%; Luciferase inh: inactive; HEK293 tox: -4.2%

What do the screens show for `Cc1ccc([S+](=O)([O-])N2CCCC(C(=O)N3CCC(N4Cc5cccn5C4=O)CC3)C2)cc1` (configuration not stated)?
NIH3T3 tox: inconclusive; HEK293 tox: 44.7µM*

How did OCC1(Cc2ccccc2)CCCN(Cc2cnn(-c3cccc(Cl)c3)c2)C1 (configuration not stated) do in these assays?
NPR1 antag: -1.3%; NIH3T3 tox: 79.4µM*; Luciferase inh: inactive; HEK293 tox: 79.4µM*

How did CCN1CCC2(CC1)Cc1ccccc1CN(S(=O)(=O)c1ccccc1)C2 do in these assays?
NIH3T3 tox: 31.6µM*; HEK293 tox: -23.7%

What do the screens show for `O=C(c1ccc(C(F)(F)F)cc1)N1CCN(C2CCN(Cc3cccnc3)C2=O)CC1` (configuration not stated)?
NPR1 antag: 8.9%; NIH3T3 tox: -16.2%; Luciferase inh: inactive; HEK293 tox: -29.3%

Results for Cc1cc2cc(-c3c(C)noc3C)nc(NCCN(C)C)c2o1 ?
NPR1 antag: -3.0%[70.6 µM]; NIH3T3 tox: inconclusive; Luciferase inh: inactive; HEK293 tox: 100µM*

Results for O=C1Nc2ccccc2CC12CCN(Cc1ccc(F)cc1)C2 (configuration not stated) ?
NPR1 antag: 0.0%[70.6 µM]; NIH3T3 tox: -23.9%[138 µM]; Luciferase inh: inactive; HEK293 tox: 70.8µM*

How did COc1ccc(OC)c2nc(-c3cccc(Cl)c3)c(CN3CCCC(O)C3)cc12 (configuration not stated) do in these assays?
NPR1 antag: -3.3%; NIH3T3 tox: inconclusive; Luciferase inh: inactive; HEK293 tox: inconclusive

Results for COCCNC(=O)C(C)(C)Oc1nn(Cc2cccc(Cl)c2)c2ccccc12 ?
NPR1 antag: -26.5%[70.6 µM]; NIH3T3 tox: inconclusive; Luciferase inh: inactive; HEK293 tox: 79.4µM*

Results for COc1ccccc1Nc1ccnc(N2CCCC2C(=O)NCc2ccc(F)cc2)n1 (configuration not stated) ?
NIH3T3 tox: -19.6%; HEK293 tox: inconclusive

What do the screens show for `CC(C)N1CC[C@H](c2nc3ccc(C#N)cc3[nH]2)C1`?
NPR1 antag: -13.2%[70.6 µM]; NIH3T3 tox: -11.2%[230 µM]; Luciferase inh: 39.8µM*; HEK293 tox: -28.8%[230 µM]

How did O=C(NC1CC1)c1nc(-c2cccc(C(F)(F)F)c2)c2ccccn12 do in these assays?
NPR1 antag: -4.9%; NIH3T3 tox: inconclusive; Luciferase inh: inactive; HEK293 tox: inconclusive

What do the screens show for `Cn1cnc2cc(-c3cccc(C(F)(F)F)c3)cc(C(=O)NCc3cccnc3)c21`?
NPR1 antag: -5.6%[70.6 µM]; NIH3T3 tox: inconclusive; Luciferase inh: inactive; HEK293 tox: 100µM*

How did Clc1ccc(-c2cnc3n[nH]c(-c4ccccc4)c3n2)cc1 do in these assays?
NPR1 antag: -10.5%[70.6 µM]; NIH3T3 tox: 28.2µM*; Luciferase inh: inactive; HEK293 tox: 79.4µM*

Results for Cc1nnc2ccc(N3CCC(NC(=O)NC(C)C)C3)nn12 (configuration not stated) ?
NIH3T3 tox: -5.9%[138 µM]; HEK293 tox: inactive

What do the screens show for `Cn1ccc2c(C(=O)NCc3cccnc3)nc(-c3ccncc3)cc21`?
NPR1 antag: 1.5%[70.6 µM]; NIH3T3 tox: inconclusive; Luciferase inh: inconclusive; HEK293 tox: inconclusive

How did O=C1COc2ccc(-c3ccccc3F)nc2CN1Cc1ccccc1 do in these assays?
NPR1 antag: -19.6%[70.6 µM]; NIH3T3 tox: inconclusive; Luciferase inh: inactive; HEK293 tox: inconclusive

Results for O=C(Nc1ccc(F)c(Cl)c1)N1CCC(Oc2ncccc2C(=O)N2CCCCC2)C1 (configuration not stated) ?
NPR1 antag: -2.3%; NIH3T3 tox: inactive; Luciferase inh: inactive; HEK293 tox: 1.8%

How did O=C(C1CCN(S(=O)(=O)c2cccc(C(F)(F)F)c2)CC1)N1CCC(c2ccccc2)CC1 do in these assays?
NIH3T3 tox: inconclusive; HEK293 tox: 22.4µM*

How did Cc1ccccc1-c1cnc2n[nH]c(-c3ccc4c(c3)OCO4)c2n1 do in these assays?
NPR1 antag: -17.8%[70.6 µM]; NIH3T3 tox: 25.1µM*; Luciferase inh: inactive; HEK293 tox: 44.7µM*

Results for COCCNC(=O)[C@@H]1Cc2cn(Cc3ccccn3)c3cccc(c23)[C@H](CC(C)C)N1 ?
NPR1 antag: -0.5%[70.6 µM]; NIH3T3 tox: inconclusive; Luciferase inh: inactive; HEK293 tox: 28.2µM*

Results for Cc1oc(C(O)c2ccccc2F)nc1C(=O)Nc1ccc2[nH]c(=O)[nH]c2c1 (configuration not stated) ?
NPR1 antag: 1.1%[70.6 µM]; NIH3T3 tox: inconclusive; Luciferase inh: inactive; HEK293 tox: inconclusive

Results for CC(C)(C)C(=O)NC1CCN(C(=O)c2ccc(-c3ncccc3C#N)cc2)CC1 ?
NIH3T3 tox: inconclusive; HEK293 tox: -28.2%

Results for CC(C)NC(=O)C1CCCN(c2ccnc3ccnn23)C1 (configuration not stated) ?
NIH3T3 tox: -28.4%[138 µM]; HEK293 tox: -15.7%[172 µM]

What do the screens show for `CC(C)CCNC(=O)c1cnc2c(c1)N(C(=O)Cc1ccc(C(C)C)cc1)CCC2`?
NPR1 antag: -22.8%[70.6 µM]; NIH3T3 tox: 100µM*; Luciferase inh: inactive; HEK293 tox: 100µM*

Results for N#Cc1cccc(NC(=O)N2Cc3[nH]cnc3C[C@H]2c2nc(-c3ccc(Cl)cc3)no2)c1 ?
NPR1 antag: -19.0%; NIH3T3 tox: 79.4µM*; Luciferase inh: inactive; HEK293 tox: inconclusive

What do the screens show for `Cc1ccc(Nc2ccnc(N3CCC(NC(=O)c4ccc(C(F)(F)F)cc4)CC3)n2)cc1`?
NIH3T3 tox: 12.6µM*; HEK293 tox: inconclusive

What do the screens show for `O=C(C1CCCN(Cc2cccc(-c3ccsc3)c2)C1)N1CCC(Cc2ccccc2)CC1` (configuration not stated)?
NIH3T3 tox: inconclusive; HEK293 tox: 39.8µM*

What do the screens show for `CN(C)c1ccc(CN2CCCC3(C2)C(=NC2CCCCC2)NC(=O)N3c2cccnc2)cc1` (configuration not stated)?
NIH3T3 tox: -16.0%; HEK293 tox: inconclusive

What do the screens show for `CCCCNC(=O)c1cccc2c1CCN2S(=O)(=O)c1ccccc1`?
NPR1 antag: -15.7%; NIH3T3 tox: inconclusive; Luciferase inh: inactive; HEK293 tox: inconclusive

Screening data deposited in PubChem by National Center for Advancing Translational Sciences (NCATS).
